# Screens (PubChem BioAssay)
# This is a sample that favours compounds with a hit; in the whole collection about 19% have one here.
# DT40 TDP1 CPT: qHTS for Inhibitors of human tyrosyl-DNA phosphodiesterase 1 (TDP1): qHTS in cells in presence of CPT; chicken DT40 Tdp1-/-;hTDP1 cells + 20 nM CPT, ATP luminescence, 48 h; Potency, µM (highest dose often 46.2 µM), most hits filed as inhibitors; 420,000 compounds, 12% hits; further: nearly all actives have a fitted effect of over 55% in size
#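 Chicken DT40 Tdp1-/- cells stably complemented with human TDP1 were seeded at 400 cells/well in medium containing 20 nM camptothecin, exposed to pin-transferred compounds, and grown at 37 °C for at least 48 hr. Viability was read as ATP luminescence.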
# DT40 TDP1 no CPT: qHTS for Inhibitors of human tyrosyl-DNA phosphodiesterase 1 (TDP1): qHTS in cells in absence of CPT. 420,000 compounds, 15% hits. Potency, µM (series often up to 46.2 µM), usual class: inhibitors. AID 686978, 2013. DT40 Tdp1-/- hTDP1 cells, no CPT, ATP luminescence, 48 h; further: nearly all actives have a fitted effect of over 55% in size
#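 Cells were dispensed at 400 per well, compounds added by pin tool, plates incubated ≥48 hr at 37 °C, then CellTiter-Glo added for 30 min at room temperature before luminescence reading. Line: DT40 Tdp1-/- complemented with hTDP1; camptothecin omitted.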
# ELG1 DNA repair: qHTS screen for small molecules that inhibit ELG1-dependent DNA repair in human embryonic kidney (HEK293T) cells expressing luciferase-tagged ELG1 | 330,000 compounds, 2.3% hits | AID 504467, 2011 | HEK293T ELG1-luciferase reporter, luminescence, 16 h; DNA damage induced by 5-fluorouridine | Potency, µM (doses to about 46.1 µM), hits mostly inhibitors; further: nearly all actives have a fitted effect of over 55% in size
#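 5-Fluorouridine DNA damage + compound/DMSO, 2,000 cells/well, 16 h, 37 °C/5% CO2. ONE-Glo, 30 min RT, luminescence. Readout = decrease in reporter signal.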
# IL1B secr inh: qHTS for Inhibitors of Inflammasome Signaling: IL-1-beta AlphaLISA Primary Screen. THP-1 LPS/ATP IL-1B secretion, AlphaLISA, 16 h; active compounds read low. activity change, % at 57.5 µM. 360,000 compounds, 4.7% hits. AID 743279, 2014; in the data active means activity change below about -50%; inconclusive means mostly about -30% to -49%
#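 Secreted IL-1B measured by AlphaLISA bead assay after 16 h compound exposure of THP-1 cells; compounds (final up to 57.5 uM) added 1 h before LPS (250 ng/mL) and ATP (1.25 mM) stimulation; lower signal means less secretion.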
# TDP1 block: qHTS Assay for Inhibitors of Tyrosyl-DNA Phosphodiesterase (TDP1); Potency, µM (series often up to 130 µM), most hits filed as inhibitors; recombinant TDP1, AlphaScreen DNA substrate cleavage; 350,000 compounds, 0.28% hits; further: nearly all actives have a fitted effect of over 40% in size
# Target sequence (Q9NUW8 whole entry, looked up): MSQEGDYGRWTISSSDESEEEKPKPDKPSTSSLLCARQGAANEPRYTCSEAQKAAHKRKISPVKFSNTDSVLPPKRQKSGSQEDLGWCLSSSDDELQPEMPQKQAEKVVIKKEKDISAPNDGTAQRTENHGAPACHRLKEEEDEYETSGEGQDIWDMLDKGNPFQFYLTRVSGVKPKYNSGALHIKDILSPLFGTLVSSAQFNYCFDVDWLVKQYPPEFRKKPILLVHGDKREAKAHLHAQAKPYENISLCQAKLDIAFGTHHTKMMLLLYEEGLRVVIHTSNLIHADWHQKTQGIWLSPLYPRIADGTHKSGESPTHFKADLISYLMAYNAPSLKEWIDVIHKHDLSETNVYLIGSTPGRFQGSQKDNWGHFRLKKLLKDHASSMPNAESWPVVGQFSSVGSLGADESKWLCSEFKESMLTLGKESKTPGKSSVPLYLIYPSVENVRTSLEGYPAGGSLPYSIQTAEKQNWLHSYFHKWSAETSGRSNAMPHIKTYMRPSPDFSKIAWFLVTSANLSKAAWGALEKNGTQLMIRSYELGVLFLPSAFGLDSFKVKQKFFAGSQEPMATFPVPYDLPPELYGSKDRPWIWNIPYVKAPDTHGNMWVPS
#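 Tdp1 1 nM final; 15 min RT w/ cpd; substrate 15 nM, 5 min; beads 10 ug/ml, 10 min; AlphaScreen read. Neg ctrl: no enzyme.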
# Giardia killer: Small Molecules that selectively kill Giardia lamblia: qHTS; activity change, % at 7.66 µM, hits read low; AID 540267, 2011; 340,000 compounds, 0.15% hits; Giardia lamblia trophozoite viability; in the data active means activity change below about -80%; inconclusive means between about -30% and that limit;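 further: parasites exposed to compound for two days anaerobically before the ATP read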
#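 Each well holds 100 Giardia trophozoites and compound. After two days (48 hrs) at 37 deg C in anaerobic conditions, ATP is quantified by luminescence.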
# Numbers stand for hits; i = inactive; ? = inconclusive; nt = not tested or not shown; [ ] = dose if it differs, or a comment. Unless noted, the call rests on the fitted dose curve; in most records, active means well fitted curve in the direction sought with a large enough effect; inconclusive means small, poorly fitted or top-dose-only effect, or another doubt; inactive means no such curve, though single readings can be large; an effect the other way counts as inactive or inconclusive.
SMILES,DT40 TDP1 CPT,DT40 TDP1 no CPT,ELG1 DNA repair,IL1B secr inh,TDP1 block,Giardia killer
Cc1ccccc1NC(=O)c1cccc(NC(=O)c2c(C(=O)O)cccc2[N+](=O)[O-])c1,i,i,nt,i,nt,i
COc1ccc(OCC(=O)Nc2ccc(O)c(-c3nc4ccccc4s3)c2)cc1,0.82µM,?,nt,nt,i[12.3 µM],nt
O=C(COC(=O)Cc1ccc(Br)cc1)NC1CCCCC1,i,i,i,i,i,i
COc1cc(CNc2ccc3[nH]c(=O)[nH]c3c2)cc(Cl)c1OCc1ccccc1F,11.6µM,8.2µM,nt,nt,i,nt
O=C1c2ccccc2NC(c2ccco2)N1O (centres undefined),?,i,i,i,i,i
COc1cccc(CN(C)C(=O)c2ccc(S(=O)(=O)N3CCCC3)cc2)c1OC,?,?,i,i,i,i
COc1ccc(N2CCN(S(=O)(=O)c3ccc4oc(=O)c5ncn(C)c5c4c3)CC2)cc1,i,i,nt,nt,i,nt
CCOC(=O)CN1N=C(c2ccc(Cl)cc2)CCC1=O,i,i,?,i,nt,i
COc1ccc(Nc2nc3ccccc3c3nnc(C)n23)cc1Cl,10.3µM,6.51µM,nt,nt,i[12.3 µM],nt
Cc1cc(CNC(=O)c2ccc3c(c2)OCO3)c2ccccc2n1,7.31µM,4.61µM,?,i,i,i
CCC(=O)N1CCc2cc(Br)cc(S(=O)(=O)CCC(=O)NCCc3ccccc3Cl)c21,?,?,nt,nt,i,nt
COc1ccc(-c2cnnc(N/N=C/c3c(C)nn(-c4ccccc4)c3Cl)n2)cc1,3.7µM,5.2µM,?,i,i,i
CCN(CC)c1ccc(NC(=O)CN2CCN(c3ccccc3F)CC2)cc1,?,?,i,i,i,i
CCOc1ccc(C(=O)Nc2ccc(C(=O)OCc3cc(=O)n4ccsc4n3)cc2)cc1,i,i,nt,nt,i,nt
COC(=O)[C@]1(CC(C)C)N[C@H](c2ccc(-c3ccc4c(c3)OCO4)cc2)[C@@H]2C(=O)N(C)C(=O)[C@@H]21,?,?,i,i,i,i
CCn1cc(C(=O)N2CCN(c3cccc(Cl)c3)CC2)c2cc(OC)c(OC)cc2c1=O,16µM,23µM,?,i,i,i
Cc1cccc(C)c1NC(=O)CN(C)CCc1ccccc1,?,?,nt,i,nt,nt
O=S(=O)(Nc1cccc(-c2ccc(N3CCCC3)nn2)c1)c1cc(F)ccc1F,i,i,nt,nt,i,nt
CCc1c(C)sc2c1CCN(Cc1ccccc1C#N)C2c1ccccc1 (centres undefined),9.2µM,?,nt,nt,i,nt
COc1cccc(-c2nc(NC3CC3)c3ccccc3n2)c1,16.4µM,20.6µM,nt,nt,nt,nt
O=S(=O)(NCC(c1ccco1)N1CCN(c2ccc(F)cc2)CC1)c1ccccc1 (centres undefined),?,20.6µM,nt,nt,i,nt
Cc1cccc(C(=O)N2c3ncnn3C3(CCCCC3)[C@@H]3CCCC[C@@H]32)c1,?,23µM,nt,nt,i,nt
COc1ccc(NC(=O)CCS(=O)(=O)c2ccc3c(c2)oc(=O)n3C)cc1,i,i,i,i,nt,i
COC(=O)C1=C(C)N(Cc2ccccc2)C(=NCCc2ccccn2)N[C@H]1c1cccc(C(F)(F)F)c1,7.3µM,15µM,i,i,i,i
CC(C)NC(=O)C1(C)CCN1C(=O)c1ccccc1F (centres undefined),i,i,nt,i,nt,nt
O=c1c(-c2ccco2)[n+]([O-])c2ccccc2n1OCc1ccccc1[N+](=O)[O-],?,?,23.1µM,i,i,i
CC1(C)CC2(CC(c3ccc(F)cc3)c3ccc(O)cc3O2)NC(=S)N1 (centres undefined),?,?,i,i,i,i
